Source: PubChem BioAssay (NCI)
About 83,000 compounds went through this panel and 20% of them were active in at least one assay; those are over-represented in the sample as a whole.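 For each line, cells grew in 96-well plates with the test compound present at a single concentration for 48 hours.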

Legend:
Assay in all cases: NCI-60 one-dose screen, 48 h (100 = growth as untreated, 0 = no growth, -100 = all killed)
Details in all cases: 10 µM; active means growth percent below 10; inactive means the rest
NCI-H23 lung = tested on: NCI-H23 lung
NCI-H226 lung = tested on: NCI-H226 lung
NCI-H322M lung = tested on: NCI-H322M lung
HOP-62 NSCLC = tested on: HOP-62 NSCLC
NCI-H460 lung = tested on: NCI-H460 lung
HOP-92 NSCLC = tested on: HOP-92 NSCLC
A549/ATCC NSCLC = tested on: A549/ATCC NSCLC
786-0 renal = tested on: 786-0 renal
COLO 205 colon = tested on: COLO 205 colon
DU-145 prostate = tested on: DU-145 prostate
K-562 leukemia = tested on: K-562 leukemia
MALME-3M melanoma = tested on: MALME-3M melanoma
MDA-MB-231 breast = tested on: MDA-MB-231 breast
RXF 393 renal = tested on: RXF 393 renal
SF-268 CNS = tested on: SF-268 CNS
SF-295 CNS = tested on: SF-295 CNS
SF-539 CNS = tested on: SF-539 CNS
UACC-257 melanoma = tested on: UACC-257 melanoma
M14 melanoma = tested on: M14 melanoma

Measured: growth

O=S(=O)(O)c1ccc(O)c2ccccc12
inactive: NCI-H23 lung 93.4% | NCI-H226 lung 102% | NCI-H322M lung 110% | HOP-62 NSCLC 107% | NCI-H460 lung 115% | HOP-92 NSCLC 98.8% | A549/ATCC NSCLC 118% | 786-0 renal 101% | COLO 205 colon 121% | DU-145 prostate 115% | K-562 leukemia 104% | MALME-3M melanoma 127% | MDA-MB-231 breast 90.8% | RXF 393 renal 108% | SF-268 CNS 98.5% | SF-295 CNS 119% | SF-539 CNS 91.8% | UACC-257 melanoma 112% | M14 melanoma 79.4%

S=C1NCc2cncnc2N1
inactive: NCI-H23 lung 109% | NCI-H226 lung 101% | NCI-H322M lung 114% | HOP-62 NSCLC 93.5% | NCI-H460 lung 106% | HOP-92 NSCLC 95.6% | A549/ATCC NSCLC 98.2% | 786-0 renal 106% | COLO 205 colon 111% | DU-145 prostate 112% | K-562 leukemia 93% | MALME-3M melanoma 112% | MDA-MB-231 breast 132% | RXF 393 renal 105% | SF-268 CNS 107% | SF-295 CNS 94.2% | SF-539 CNS 92.7% | M14 melanoma 103%

CC(CN1CCCCC1)NC(=O)c1scnc1-c1ccccc1 (stereo not drawn)
inactive: NCI-H23 lung 101% | NCI-H226 lung 108% | NCI-H322M lung 95.6% | HOP-62 NSCLC 100% | NCI-H460 lung 111% | HOP-92 NSCLC 91.9% | A549/ATCC NSCLC 96.8% | 786-0 renal 102% | COLO 205 colon 104% | DU-145 prostate 116% | K-562 leukemia 113% | MALME-3M melanoma 106% | MDA-MB-231 breast 114% | RXF 393 renal 101% | SF-268 CNS 115% | SF-295 CNS 79% | SF-539 CNS 114% | M14 melanoma 101%

CCOC(=O)Nc1nn[nH]n1
inactive: NCI-H23 lung 102% | NCI-H226 lung 107% | NCI-H322M lung 129% | HOP-62 NSCLC 113% | NCI-H460 lung 99.9% | HOP-92 NSCLC 97.3% | A549/ATCC NSCLC 103% | 786-0 renal 105% | COLO 205 colon 107% | DU-145 prostate 108% | K-562 leukemia 110% | MDA-MB-231 breast 104% | RXF 393 renal 105% | SF-268 CNS 100% | SF-295 CNS 106% | SF-539 CNS 97.7% | UACC-257 melanoma 116% | M14 melanoma 95.3%

CC(=O)C1CCCCC1
inactive: NCI-H23 lung 103% | NCI-H226 lung 89.9% | NCI-H322M lung 105% | HOP-62 NSCLC 96% | NCI-H460 lung 102% | HOP-92 NSCLC 77.5% | A549/ATCC NSCLC 97.2% | 786-0 renal 98.8% | COLO 205 colon 101% | DU-145 prostate 111% | MALME-3M melanoma 107% | MDA-MB-231 breast 102% | RXF 393 renal 99.1% | SF-268 CNS 107% | SF-295 CNS 92.4% | SF-539 CNS 111% | M14 melanoma 106%

CN(c1ccccc1)c1ncnc2c1ncn2C
inactive: NCI-H23 lung 101% | NCI-H226 lung 107% | NCI-H322M lung 115% | HOP-62 NSCLC 103% | NCI-H460 lung 101% | HOP-92 NSCLC 105% | A549/ATCC NSCLC 87.3% | 786-0 renal 106% | COLO 205 colon 105% | DU-145 prostate 108% | K-562 leukemia 103% | MDA-MB-231 breast 109% | RXF 393 renal 122% | SF-268 CNS 97.5% | SF-295 CNS 109% | SF-539 CNS 107% | UACC-257 melanoma 87.9% | M14 melanoma 104%

Brc1cnc2ccccc2c1
inactive: NCI-H23 lung 103% | NCI-H226 lung 105% | NCI-H322M lung 106% | HOP-62 NSCLC 100% | NCI-H460 lung 109% | HOP-92 NSCLC 95.1% | A549/ATCC NSCLC 104% | 786-0 renal 109% | COLO 205 colon 100% | DU-145 prostate 102% | K-562 leukemia 107% | MALME-3M melanoma 94.6% | MDA-MB-231 breast 113% | RXF 393 renal 121% | SF-268 CNS 97.2% | SF-295 CNS 101% | SF-539 CNS 103% | UACC-257 melanoma 103% | M14 melanoma 97.7%

CC(C(=O)O)(C1CCCCC1)C1(O)CCCCC1 (stereo not drawn)
inactive: NCI-H23 lung 103% | NCI-H226 lung 102% | NCI-H322M lung 101% | HOP-62 NSCLC 96.4% | NCI-H460 lung 105% | HOP-92 NSCLC 104% | A549/ATCC NSCLC 106% | 786-0 renal 98.9% | COLO 205 colon 104% | DU-145 prostate 108% | K-562 leukemia 102% | MALME-3M melanoma 98.9% | MDA-MB-231 breast 109% | RXF 393 renal 99.1% | SF-268 CNS 99.2% | SF-295 CNS 82.9% | SF-539 CNS 103% | M14 melanoma 104%

O=S(=O)(O)c1ccc(Cl)c(Cl)c1
inactive: NCI-H23 lung 101% | NCI-H226 lung 111% | NCI-H322M lung 127% | HOP-62 NSCLC 102% | NCI-H460 lung 110% | HOP-92 NSCLC 94.3% | A549/ATCC NSCLC 95.5% | 786-0 renal 98.5% | COLO 205 colon 117% | DU-145 prostate 120% | K-562 leukemia 105% | MDA-MB-231 breast 108% | RXF 393 renal 132% | SF-268 CNS 113% | SF-295 CNS 112% | SF-539 CNS 107% | UACC-257 melanoma 124% | M14 melanoma 101%

CC1CC(O)CC(C)(C)C1 (stereo not drawn)
inactive: NCI-H23 lung 98.4% | NCI-H226 lung 106% | NCI-H322M lung 98.2% | HOP-62 NSCLC 97.9% | NCI-H460 lung 106% | HOP-92 NSCLC 96.5% | A549/ATCC NSCLC 97.3% | 786-0 renal 107% | COLO 205 colon 102% | DU-145 prostate 101% | K-562 leukemia 110% | MALME-3M melanoma 97.4% | MDA-MB-231 breast 105% | RXF 393 renal 115% | SF-268 CNS 91.9% | SF-295 CNS 98.7% | SF-539 CNS 95.2% | UACC-257 melanoma 97.8% | M14 melanoma 108%

O=[N+]([O-])c1ccccc1S(=O)c1ccccc1[N+](=O)[O-]
inactive: NCI-H23 lung 95.9% | NCI-H226 lung 111% | NCI-H322M lung 95.5% | HOP-62 NSCLC 108% | NCI-H460 lung 105% | HOP-92 NSCLC 76.2% | A549/ATCC NSCLC 101% | 786-0 renal 111% | COLO 205 colon 106% | DU-145 prostate 106% | K-562 leukemia 47.9% | MALME-3M melanoma 90.4% | MDA-MB-231 breast 74% | RXF 393 renal 111% | SF-268 CNS 88.1% | SF-295 CNS 79% | SF-539 CNS 113% | M14 melanoma 95.9%

O=C(O)c1ccccc1NCc1ccco1
inactive: NCI-H23 lung 90.9% | NCI-H226 lung 92.6% | NCI-H322M lung 102% | HOP-62 NSCLC 95.7% | NCI-H460 lung 102% | HOP-92 NSCLC 108% | A549/ATCC NSCLC 102% | 786-0 renal 97.2% | COLO 205 colon 126% | DU-145 prostate 118% | K-562 leukemia 104% | MALME-3M melanoma 108% | MDA-MB-231 breast 104% | SF-268 CNS 111% | SF-295 CNS 114% | SF-539 CNS 103% | UACC-257 melanoma 143% | M14 melanoma 102%

O=C(O)c1ccc(S(=O)(=O)O)cc1
inactive: NCI-H23 lung 101% | NCI-H226 lung 99.6% | NCI-H322M lung 98.8% | HOP-62 NSCLC 99.3% | NCI-H460 lung 109% | HOP-92 NSCLC 76.3% | A549/ATCC NSCLC 91.5% | 786-0 renal 89.7% | COLO 205 colon 129% | DU-145 prostate 133% | K-562 leukemia 114% | MALME-3M melanoma 97.2% | MDA-MB-231 breast 107% | SF-268 CNS 123% | SF-295 CNS 107% | SF-539 CNS 97.9% | M14 melanoma 117%

CCCCCC(C)(CC(=O)O)CC(=O)O
inactive: NCI-H23 lung 115% | NCI-H226 lung 97% | NCI-H322M lung 113% | HOP-62 NSCLC 101% | NCI-H460 lung 108% | HOP-92 NSCLC 119% | A549/ATCC NSCLC 101% | 786-0 renal 107% | COLO 205 colon 116% | DU-145 prostate 122% | K-562 leukemia 106% | MDA-MB-231 breast 138% | RXF 393 renal 101% | SF-268 CNS 122% | SF-539 CNS 105% | UACC-257 melanoma 101% | M14 melanoma 109%

CCCCOC(OCCCC)c1ccccc1
inactive: NCI-H23 lung 95% | NCI-H226 lung 107% | NCI-H322M lung 104% | HOP-62 NSCLC 117% | NCI-H460 lung 109% | HOP-92 NSCLC 101% | A549/ATCC NSCLC 91.4% | 786-0 renal 105% | COLO 205 colon 112% | DU-145 prostate 112% | K-562 leukemia 107% | MALME-3M melanoma 132% | MDA-MB-231 breast 112% | RXF 393 renal 128% | SF-268 CNS 96.5% | SF-295 CNS 111% | SF-539 CNS 91.8% | UACC-257 melanoma 109% | M14 melanoma 113%

c1cc[n+](C2c3ccccc3C([n+]3ccccc3)c3ccccc32)cc1 (stereo not drawn)
inactive: NCI-H23 lung 65.2% | NCI-H226 lung 49.6% | NCI-H322M lung 84.8% | HOP-62 NSCLC 37.8% | NCI-H460 lung 98.8% | HOP-92 NSCLC 20.6% | A549/ATCC NSCLC 78.5% | 786-0 renal 50% | COLO 205 colon 30.8% | DU-145 prostate 91.7% | K-562 leukemia 72.9% | MALME-3M melanoma 53.1% | MDA-MB-231 breast 70.6% | RXF 393 renal 61.6% | SF-268 CNS 23% | SF-295 CNS 52% | SF-539 CNS 27.9% | UACC-257 melanoma 80.1% | M14 melanoma 96%

Nc1ccc(NC(=O)c2cccc(N)c2)cc1
inactive: NCI-H23 lung 96.7% | NCI-H226 lung 99.1% | NCI-H322M lung 95.2% | HOP-62 NSCLC 86.5% | NCI-H460 lung 101% | HOP-92 NSCLC 81.1% | A549/ATCC NSCLC 47.6% | 786-0 renal 101% | COLO 205 colon 114% | DU-145 prostate 108% | MALME-3M melanoma 85.7% | MDA-MB-231 breast 97.1% | SF-268 CNS 102% | SF-295 CNS 92.5% | SF-539 CNS 96.3% | M14 melanoma 104%

C=CCNc1nnc(C)s1
inactive: NCI-H23 lung 98.1% | NCI-H226 lung 99.8% | NCI-H322M lung 96.7% | HOP-62 NSCLC 98.8% | NCI-H460 lung 115% | HOP-92 NSCLC 83% | A549/ATCC NSCLC 116% | 786-0 renal 94.9% | COLO 205 colon 122% | DU-145 prostate 118% | K-562 leukemia 106% | MALME-3M melanoma 106% | MDA-MB-231 breast 102% | SF-268 CNS 119% | SF-295 CNS 115% | SF-539 CNS 99.9% | M14 melanoma 103%
